Bioassay records: PubChem BioAssay, several laboratories
TROY NFkB inh = blocks TROY-dependent signaling in reporter cells; Q293 LMP1-TROYcd NF-kB luciferase reporter, 4 h; inhibition, % at 10 µM; actives 0.98% (n = 360,000);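 active = compounds whose plate-normalised and pattern-corrected inhibition of the luciferase reporter signal at the single screening dose is 50% or more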
LMP1 NFkB inh = reduces LMP1-driven NF-kappaB luciferase signal; AID 504558; actives 0.69% (n = 350,000); LMP1-induced NF-kappaB luciferase reporter cells, luminescence; inhibition, % at 12.5 µM; in the data active = inhibition above about 41%;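 note: 0% = neutral control wells and 100% = reference inhibitor control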
TWEAK Fn14 block = blocks TWEAK-Fn14 interaction in a reporter cell assay. actives 2% (n = 360,000). TWEAK-stimulated Fn14 reporter cells, luciferase luminescence, 8 h. inhibition, % at 10 µM. AID 1159606; in the data active = inhibition above about 50%
MITF TRPM1 inh = inhibitors of MITF-driven TRPM1 promoter in melanoma cells; actives 0.83% (n = 330,000); inhibition, % at 12.5 µM; SK-MEL-5 TRPM1 promoter luciferase, 24 h;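 active = mean inhibition across replicates of 60% or more, whatever share of single replicates reaches that level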
Shn3 inh set2 = inhibitors of Schnurri-3 3'UTR reporter in osteoblasts; Clone20 osteoblast Shn3 3'UTR firefly luciferase, 24 h; inhibition, % at 12.5 µM; actives 0.52% (n = 360,000); AID 588674;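 active = mean inhibition of at least 75% with every replicate also reaching 75%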;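 note: 0% = median of neutral control wells and 100% = pilot-screen positive control compound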
Peg3 prom inh = inhibitors of Peg3 promoter. HeLa PEG-Prom luciferase reporter, luminescence, overnight. inhibition, % at 20 µM. actives 1.7% (n = 360,000);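 active = inhibition of at least 50% at 20 µM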
The depositor's hits bear a star; · = no result given. Sampled rows, rich in hits. Any-hit rate of the full collection: about 4.1%.

SMILES	TROY NFkB inh	LMP1 NFkB inh	TWEAK Fn14 block	MITF TRPM1 inh	Shn3 inh set2	Peg3 prom inh
CN(C)C(=O)CCc1ccc2c3c([nH]c2c1)[C@]1(C)[C@@H](C(=O)N2CCOCC2)C[C@H](CC(=O)NCCN2CCOCC2)C(=O)N1CC3	-1	-9	-8	1	1	7
CC(C)C[C@H]1CNC(=S)N1CC1CCCN1C[C@H](Cc1ccccc1)N1C[C@H](Cc2ccc(O)cc2)N(CC2CCCCC2)C1=S (stereo partly specified)	1	1	23	26	26	59*
CCCN1CCN(C(=O)c2oc3c(Cl)cccc3c2C)CC1	7	1	-23	-3	5	20
O=[N+]([O-])c1cc(S(=O)(=O)N2CCCCCC2)ccc1F	9	-18	-1	93*	8	102*
CCOC(=O)CCNC(=O)N1CCCC(N2CCN(c3ccc(OC)cc3)CC2)C1 (stereo unspecified)	-4	5	3	0	20	6
C#CCOCCOCCOCCNc1nc(N2CCN(C(=O)CCCCCCCCCCNC(=O)Cn3cc(CCCCCN)nn3)CC2)nc(N2CCN(C(=O)CCCCCCCCCCNC(=O)[C@@H](CCSC)n3cc(CCO)nn3)CC2)n1	-21	5	-24	35	5	77*
COc1ccc(C)cc1N(C(=O)CNC(=O)c1ccco1)C(C(=O)NC1CCCC1)c1cccnc1 (stereo unspecified)	6	3	-9	-13	10	-3
Clc1cccc(Nc2nc(-c3ccncc3)nc3ccccc23)c1	21	-5	-2	5	12	83*
CCCc1nc2ccccc2c(C(=O)OCC(=O)Nc2cccc(S(=O)(=O)N3CCOCC3)c2)c1CC	42	10	61*	5	29	53*
O=C1CC(c2cccs2)Cc2nc(NC(=O)C3CC3)ncc21 (stereo unspecified)	5	45*	-3	2	·	-6
Cc1ccc(C(C)C)cc1OCC(=O)N/N=C/c1ccc2c(c1)OCCO2	11	3	19	-2	-39	-4
COc1ccc(CCNC(=O)C2COc3ccccc3O2)cc1OC (stereo unspecified)	12	-1	93*	0	1	4
Cc1c(Cl)cccc1N1C(=O)CC(N(O)c2ccccc2)C1=O (stereo unspecified)	-19	-8	-26	-6	0	-9
CC1(C)C=Cc2c(c3c(c4c(=O)c(-c5ccc(O)cc5)coc24)OC(C)(C)CC3)O1	-1	-13	17	7	-17	63*
O=C(N/N=C/c1ccc(OCC(=O)N2CCOCC2)cc1)c1ccccc1Cl	-22	-2	-6	0	-3	-17
CC(NC(=O)COC(=O)c1cc(NS(=O)(=O)c2ccc(Cl)c([N+](=O)[O-])c2)ccc1O)C1CC2CCC1C2 (stereo unspecified)	49	6	-7	4	-16	96*
O=c1oc(-c2ccc(Cl)c(Cl)c2)nn1-c1ccc(C(F)(F)F)cn1	-21	·	-8	·	15	-36
COc1ccc2[nH]c(C(=O)N3CCC(CO)(Cc4cccc(C(F)(F)F)c4)CC3)c(C)c2c1	53*	2	22	-7	8	20
CCOc1ccc(N2C(=O)S/C(=C\c3ccc(O)c(OC)c3)C2=O)cc1	3	5	4	-17	7	-19
CCCCC(CC)CN1CN(CC(CC)CCCC)CC(C)(N)C1 (stereo unspecified)	-15	-3	2	22	-10	103*
c1ccc(Nc2nc(-c3ccccn3)cs2)cc1	35	-15	45	-5	-60	-284
CCOC(=O)COc1ccc(Br)cc1/C=C\c1[nH]c(=O)[nH]c(=O)c1[N+](=O)[O-]	3	2	74*	14	5	-10
O=C(COc1ccccc1)Nc1ccc(-c2nnc(-c3ccco3)o2)cc1	-40	-18	-14	-4	-14	-44
COC(=O)c1cc(NC(=O)C2CC(=O)NC(=NCc3ccc(OC)cc3)S2)cc(C(=O)OC)c1 (stereo unspecified)	6	3	-1	2	-4	10
C=CCn1c2ccccc2c(=O)c2cc(C#CC3(O)CCCCC3)ccc21	70*	-34	2	-71	-127	-135
O=C(Nc1ccccc1N1CCCC1)c1ccc([N+](=O)[O-])cc1Cl	3	7	6	5	3	7
CC(C)(C)c1ccc(C(=O)N2CCC2(C)C(=O)Nc2ccc3nc[nH]c3c2)cc1 (stereo unspecified)	14	·	10	·	52	-3
O=C(CSc1nnc(Nc2ccccc2)s1)NC1CCS(=O)(=O)C1 (stereo unspecified)	-8	5	4	0	90*	-19
